Laboratory results as given in publication PMC5540273 (PLoS ONE, 2017).

Experiments:
Details in all cases: concentration: 1 μM, replicates: in singlicate; n = 1
[1] = system: T1, ERK1
T1 construct: gene MAPK3

[2] = system: T2, ERK2
T2 construct: gene MAPK1

[3] = system: T3, ERK3
T3 construct: gene MAPK6

[4] = system: T4, ERK4
T4 construct: gene MAPK4

[5] = system: T5, ERK5
T5 construct: gene MAPK7

[6] = system: T6, ERK8
T6 construct: gene MAPK15

[7] = system: ERN1
[8] = system: T7, FAK
T7 construct: gene PTK2

[9] = system: FER
[10] = system: FES
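Also: KINOMEscan kinase panel screen.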

Row | Structure (SMILES) | %Inh [1] [%] | %Inh [2] [%] | %Inh [3] [%] | %Inh [4] [%] | %Inh [5] [%] | %Inh [6] [%] | %Inh [7] [%] | %Inh [8] [%] | %Inh [9] [%] | %Inh [10] [%]
1 | COc1cc(Nc2ccnc3cc(-c4ccncc4)ccc23)cc(OC)c1OC.Cl [GW494610] | 0 | 0 | 5 | 0 | 0 | 22 | 10 | 0 | 26 | 0
2 | Cc1cc(-c2c(-c3ccc(F)cc3)ncn2CCCN2CCOCC2)nc(N)n1 [SB-222517] | 4 | 21 | 0 | 0 | 0 | 6 | 0 | 0 | 16 | 35
3 | CN(c1ccc(NC(=O)Nc2cccc(Cl)c2)cc1)c1ccnc(N)n1.Cl [GW830707] | 0 | 12 | 0 | 0 | 0 | 6 | 32 | 15 | 9 | 19
4 | CC(C)c1nc(-c2ccc(F)c(NS(=O)(=O)c3c(F)cccc3F)c2)c(-c2ccnc(Nc3ccc(N4CCOCC4)nc3)n2)s1 [GSK1804250] | 8 | 0 | 1 | 0 | 10 | 38 | 49 | 0 | 41 | 15
5 | c1ccc(Oc2ccc(Nc3ccnc4cc(-c5ccc(CN6CCCCC6)o5)ccc34)cc2)nc1 [GW567143] | 13 | 0 | 0 | 0 | 0 | 0 | 26 | 0 | 4 | 0
6 | CN(c1ccc(F)c(NC(=O)c2cccc(OC(C)(C)C#N)c2Cl)c1)c1ccc2nc(NC(=O)C3CC3)sc2n1 | 1 | 1 | 0 | 0 | 4 | 0 | 0 | 1 | 0 | 0
7 | CN(c1ccc(NC(=O)N2CCN(CCCN3CCOCC3)CC2)cc1)c1ccnc(Nc2ccc(CS(C)(=O)=O)cc2)n1.Cl [GW830899] | 0 | 0 | 0 | 8 | 0 | 0 | 0 | 34 | 10 | 0
8 | CCn1cnc2c(NCc3ccccc3)ncnc21 [SKF-96418] | 0 | 0 | 7 | 17 | 0 | 4 | 19 | 0 | 0 | 3
9 | CSc1ccc(NC2=C(c3ccc(Cl)cc3)C(=O)NC2=O)cc1 [SB-317658] | 9 | 29 | 11 | 0 | 0 | 13 | 47 | 7 | 0 | 29
10 | O=C(O)C(F)(F)F.O=c1[nH]ccc2nc(N[C@@H]3CCNC3)nc(Nc3ccc4c(c3)S(=O)(=O)CC4)c12 [GSK2181306] | 55 | 61 | 78 | 28 | 17 | 5 | 39 | 84 | 75 | 16
11 | O=C(Nc1c(F)cccc1F)c1cc(C(=O)c2ccccc2F)c[nH]1 [GSK1326180] | 8 | 3 | 9 | 0 | 0 | 0 | 0 | 0 | 0 | 0
12 | Cc1nn2c(=O)cc(N3CCO[C@H](C)C3)nc2n1Cc1cccc(Cl)c1Cl [GSK2373693] | 0 | 0 | 0 | 19 | 0 | 26 | 0 | 0 | 8 | 0
13 | COc1cccc(CC(=O)N2CCc3cc(-c4cn(C)c5ncnc(N)c45)ccc32)c1 [GSK2608899] | 6 | 13 | 0 | 12 | 0 | 17 | 19 | 8 | 17 | 0
14 | CN1CCN(Cc2ccc(NC(=O)Nc3ccc(N(C)c4ccnc(Nc5ccc(CS(C)(=O)=O)cc5)n4)cc3)cc2)CC1.Cl [GW827654] | 0 | 0 | 0 | 0 | 0 | 78 | 58 | 46 | 45 | 21
15 | COc1cccc2c(-c3ccncc3)c(-c3ccc(F)cc3)nn12 [GW468513] | 5 | 0 | 0 | 0 | 0 | 16 | 0 | 0 | 13 | 1
